# D2 ag-1: activates the human D2 dopamine receptor | P14416 | HEK293 T-REx D2 cells, calcium flux agonist mode | activation, % at 2 µM | hit rate 0.53% among 340,000;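 active = activation over 3 SD above normal in the single-dose calcium agonist read, cut at about 30% in these data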; also: 0% is about no effect
# Target sequence (P14416 whole entry, looked up): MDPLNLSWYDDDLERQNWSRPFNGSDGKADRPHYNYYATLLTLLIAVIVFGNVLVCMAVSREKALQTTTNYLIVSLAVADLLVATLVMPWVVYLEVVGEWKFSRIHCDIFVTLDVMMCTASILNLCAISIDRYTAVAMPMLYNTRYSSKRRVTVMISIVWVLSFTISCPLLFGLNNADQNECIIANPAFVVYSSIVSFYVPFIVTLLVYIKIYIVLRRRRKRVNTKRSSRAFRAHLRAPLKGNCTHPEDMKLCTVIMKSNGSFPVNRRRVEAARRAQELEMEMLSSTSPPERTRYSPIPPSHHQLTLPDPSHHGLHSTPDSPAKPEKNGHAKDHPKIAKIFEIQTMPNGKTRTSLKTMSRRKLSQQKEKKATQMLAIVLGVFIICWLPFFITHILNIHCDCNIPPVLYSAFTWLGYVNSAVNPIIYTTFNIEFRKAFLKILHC
#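 Agonism is scored from calcium flux in a force-coupled, inducible HEK293 cell line expressing D2, read kinetically for 180 s after compound addition against dopamine controls.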
# D2 PAM-1: positive allosteric modulators of human D2 dopamine receptor. potentiation, % (test concentration not listed). P14416. AID 624464. DiscoveRx D2 beta-arrestin cells, luminescence, 90 min; 100% = 57 uM dopamine signal. hit rate 0.23% among 360,000; in the data active = potentiation above about 50%; inconclusive = mostly about 30% to 49%
#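 PathHunter D2 cells, attached overnight at 37 deg C, received compound in DMSO plus dopamine at EC20 (50 nM final) for 90 min at 37 deg C. Beta-arrestin recruitment was read as luminescence after 1 h with detection reagent at ambient temperature.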
# D2 antag: antagonists of human D2 dopamine receptor; inhibition, % at 10 µM; P14416; HEK293 TREx D2 cells, calcium flux, dopamine EC80; hit rate 2% among 340,000; in the data active = inhibition above about 30%; inactive = below that, where a call was filed; also: 0% is about no effect
#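 Read-out: kinetic calcium fluorescence (1 cycle/s) in inducible HEK293 T-REx D2 cells after an EC80 dopamine addition that followed 180 s compound preincubation. Loss of the dopamine response indicates antagonism.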
# D2 PAM-2: positive allosteric modulators of human D2 dopamine receptor. HEK293 T-REx D2, calcium flux, EC20 dopamine potentiation. potentiation, % at 10 µM. hit rate 0.34% among 340,000;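 active = potentiation over 3 SD above the plate norm, cut at about 30% in these data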; also: 0% is about no effect
#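 Calcium flux readout, no-wash dye, 1 read/s. Inducible HEK293 Trex D2 line, overnight 30 C. Compound alone 180 s (agonist flags), then EC20 dopamine, another 180 s to score potentiation.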
# D2 ag-2: agonists of human D2 dopamine receptor (beta-arrestin). DiscoveRx PathHunter D2 beta-arrestin, luminescence, 90 min; 100% = 57 uM dopamine signal. activation, % (test concentration not listed). hit rate 0.084% among 360,000. AID 624465; in the data active = activation above about 40%; inconclusive = between about 15% and that limit
#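 DiscoveRx PathHunter D2 beta-arrestin cells (2,100/well) attached overnight, then compound-stimulated 90 min at 37 C in HBSS/10 mM HEPES/0.1% Tween-20 buffer; beta-galactosidase complementation read by luminescence after 1 h at ambient temperature. Dopamine 57 uM final (EC100) as control.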
# * marks the source's active call; other numbers are inactive results; ? = inconclusive; . = no result given. Hits are enriched below; roughly 2.4% of the tested compounds scored in any of these assays.
SMILES,D2 ag-1,D2 PAM-1,D2 antag,D2 PAM-2,D2 ag-2
COCCNCC1C(Oc2ccc(Cl)cc2)C(=O)N1c1ccccc1C (centres undefined),1,-23,50*,-34,1
O=C(NN1CCOCC1)c1ccccc1Br,1,-2,11,33*,-2
COc1ccc(S(=O)(=O)NCc2cccnc2)cc1,-1,-3,8,-7,-5
Cc1nc(-c2ccc(Cl)cc2)sc1C1(C)CC(c2cccc(Cl)c2)=NO1 (centres undefined),0,2,0,-9,0
Cc1ccccc1NS(=O)(=O)c1ccc(C)c(NS(C)(=O)=O)c1C,0,-6,33*,-13,2
COc1cc(OC)c(OC)cc1CN1CCCC(C(=O)c2sccc2C)C1 (centres undefined),-1,-7,5,-20,-5
COc1cc(C2Nc3cc(C)c(C)cc3NC3=C2C(=O)CC(C)(C)C3)ccc1OC(C)=O (centres undefined),0,-6,3,17,4
O=C(c1ccccc1)N1CCN(Cc2ccc3c(c2)OCO3)CC1,16,-25,8,-32,0
CN(CC1CCN(CCc2cccc(C(F)(F)F)c2)CC1)C(=O)c1ccc(F)cc1F,0,-3,65*,-25,-2
CC(NC(=O)c1ccccc1Cl)C(=O)Nc1ccc2c(c1)OCO2 (centres undefined),0,-6,73*,-10,-8
CN(Cc1nc(-c2cccc(Cl)c2)no1)C1CCOCC1,0,-10,47*,7,1
CCOC(=O)CN1CC23C=CC(O2)C(C(=O)NC2CCCC2)C3C1=O (centres undefined),-1,0,-7,45*,1
CCOc1cc(C(=O)N2CC(=O)Nc3ccc(C)cc3C2c2ccccc2)cc(OCC)c1OCC (centres undefined),1,.,.,5,.
CCCCN(C/C=C/c1ccccc1OC)Cc1ccccc1,2,-34,22,-7,2
COCCOc1ccc(C(F)(F)F)cc1NC(=O)c1ccc(C(F)(F)F)cc1,1,-18,59*,7,0
O=C(Nc1ccccc1-c1ccccc1)NC1CC2CCCC(C1)N2CCc1ccccc1 (centres undefined),0,-10,8,-18,-5
CCOC(=O)C1CCCN(C(=S)NC2CCCCC2)C1 (centres undefined),.,-2,.,.,-1
Cc1cccc(C)c1N1C(=O)c2cccc([N+](=O)[O-])c2C1=O,0,83*,12,12,5
CCN1/C(=C/C(C)=O)Sc2ccc(OC)cc21,.,-7,.,.,-1
Nc1ccc(-c2nc3ncccc3o2)cc1,0,-1,33*,2,-3
Nc1ccc(N(CCO)CCO)cc1,3,64*,12,5,?
Cc1sc(NC(=O)CCC(=O)O)c(C(N)=O)c1-c1ccccc1,0,15,47*,4,0
Cc1cc(NC(=O)C2C3C(=O)N(CC4CCCO4)C(C(=O)NCc4ccccc4)C34C=CC2(C)O4)no1 (centres undefined),1,-5,33*,6,-2
Cc1ccc(CNC(=O)COCc2cc(-c3cccs3)on2)cc1,0,.,.,.,.
COC(=O)CCC(=O)OC1(C)C(=O)C2=CN(C(CO)CO)C(c3ccc(OC)cc3)=CC2=C(Br)C1=O (centres undefined),3,.,30*,-10,.
SMILES,D2 ag-1,D2 PAM-1,D2 antag,D2 PAM-2,D2 ag-2
CCc1ccccc1NC(=O)C1CCCN(c2nnc(-n3c(C)ccc3C)s2)C1 (centres undefined),0,.,.,8,.
COc1ccc(-c2noc(CCC(=O)NCCCN3CCC(Cc4ccccc4)CC3)n2)cc1,.,-40,.,.,0
Cc1ccc(C)c(OCCC(=O)NNC(=O)c2ccccc2)c1,1,-8,-29,-4,1
COc1ccc(NC(=O)Nc2sc3nc4n(c(=O)c3c2C)CCC(C)CC4)cc1OC (centres undefined),-1,.,.,-2,.
CC1=C(C#N)C(=O)NC(=O)/C1=C/c1ccc(-c2ccc(S(N)(=O)=O)cc2)o1,1,29,9,37*,10
O=C(/C=C/c1ccccc1Cl)Nc1nc(-c2cccs2)ns1,0,.,.,-6,.
CCOCCn1c(CN2CCN(c3ccc(F)cc3)CC2)nc2c1c(=O)n(C)c(=O)n2C,0,-15,-20,3,-2
O=C(CC1SC(N2CCOCC2)=NC1=O)Nc1ccccc1Cl (centres undefined),-1,-7,40*,-25,0
C/C=C/C(=O)OCC(=O)Nc1ccccc1Br,0,1,47*,-5,-19
O=C(CN1CCN(c2ccc(F)cc2)CC1)N1N=CCC1c1ccccc1 (centres undefined),0,-19,36*,2,1
Nc1ncc(Br)cc1S(=O)(=O)NCCC(=O)NCc1ccc(F)cc1,0,-14,-20,-3,1
O=C(NC1CCCC1)C1CCC(CNS(=O)(=O)c2ccccc2)CC1 (centres undefined),-1,-7,-4,-2,-4
O=C(OCC(=O)N1CCCc2ccccc21)c1ccc(C(F)(F)F)cc1,2,6,9,-10,-5
O=C(Nc1ccc(F)cc1)C1(S(=O)(=O)c2ccc(Cl)cc2)CC1,-1,1,37*,-5,0
Cc1cc(N2CCN(C(c3ccccc3)c3ccc(Cl)cc3)CC2)n2ncnc2n1 (centres undefined),0,-4,31*,8,-4
CCOC(=O)N1CCN(CC(O)COc2ccc(C(C)C)c(C)c2)CC1 (centres undefined),31*,-3,7,-19,-3
CC1CN(C(=O)c2cc3ccccc3cc2O)CC(C)O1 (centres undefined),.,6,.,.,3
Clc1ccc(-c2csc(=Nc3ccccc3)n2Cc2ccc3c(c2)OCO3)cc1,0,.,.,20,.
O=C(c1ccccc1)N1N=C(C(F)(F)F)CC1(O)c1ccccc1 (centres undefined),-2,-12,-2,4,1
Cc1ccc(NC(=O)C(C)Sc2nc3c(c(=O)[nH]2)CCCC3)cc1Cl (centres undefined),-1,.,.,-8,.
Cc1cccc(NC(=O)CS(=O)(=O)c2nc(-c3ccccc3)cn2-c2cccc(Cl)c2)c1C,0,.,.,-8,.
Cc1ccc(Sc2ccc(CN3CCCC3)cc2[N+](=O)[O-])cc1,1,-12,36*,-15,1
CCOc1ccc2c(c1)c(C(C)=O)c(C)n2-c1ccccc1,40*,-4,2,-11,-4
Cc1cccc(NC(=S)N2CCCCC2)c1,1,-2,-2,19,-5
O=C(C1CC1)N1CCc2cc(Br)cc(S(=O)(=O)N3CCCCCC3)c21,1,-6,-13,10,-1
O=C(Nc1c(O)c2ccccc2oc1=O)c1cccc(F)c1,.,.,.,-5,.
